Screen size: about 16,000 compounds; about 2,600 (16%) were called active. Another 20% or so got no clear call; they are omitted. Not all results are given here. Values without a mark were called inactive. The call rests on the fitted dose curve; in most records, active means well fitted curve in the direction sought with a large enough effect; inconclusive means small, poorly fitted or top-dose-only effect, or effect the other way; inactive means no such curve, though single readings can be large or run the other way.
What follows are molecules tested against Cytochrome P450 2D6 (Homo sapiens) (UniProt P10635) (assay: Cytochrome panel assay with activity outcomes). Conditions: recombinant CYP, pro-luciferin dealkylation, luminescence, p450-cyp2d6; series mostly up to 57.1 µM; activity, negative = inhibition: at the top concentration.
Sequence of Cytochrome P450 2D6 (Homo sapiens) (P10635 whole entry, looked up): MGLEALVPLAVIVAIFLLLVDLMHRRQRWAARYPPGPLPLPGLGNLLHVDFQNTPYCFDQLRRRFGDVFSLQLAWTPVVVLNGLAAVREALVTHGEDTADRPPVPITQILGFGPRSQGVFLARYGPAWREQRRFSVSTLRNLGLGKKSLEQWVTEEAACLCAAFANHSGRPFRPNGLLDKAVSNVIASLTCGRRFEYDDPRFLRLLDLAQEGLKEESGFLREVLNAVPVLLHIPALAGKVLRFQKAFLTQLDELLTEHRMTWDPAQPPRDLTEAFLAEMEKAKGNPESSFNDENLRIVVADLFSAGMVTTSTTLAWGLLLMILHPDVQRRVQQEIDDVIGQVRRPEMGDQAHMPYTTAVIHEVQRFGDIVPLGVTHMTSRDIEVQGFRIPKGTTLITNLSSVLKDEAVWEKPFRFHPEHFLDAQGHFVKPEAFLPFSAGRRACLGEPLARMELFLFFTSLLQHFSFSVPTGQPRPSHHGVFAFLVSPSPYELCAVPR
On the % scale 0 is the no-effect control and ±100 the full control effect.

| Compound | activity, negative = inhibition | AC50 |
| --- | --- | --- |
| Cc1ccc(S(=O)(=O)Oc2ccc(C3C4=C(CCCC4=O)OC4=C3C(=O)CCC4)cc2)cc1 |  | 7.94 µM (active) |
| C(=N/Nc1nnc2c(n1)[nH]c1ccccc12)/c1cccnc1 | -5% [at 11.4 µM] |  |
| COc1ccc(OC)c(S(=O)(=O)N2CCC(C(=O)Nc3ccc(C)c(C)c3)CC2)c1 | -12.1% |  |
| COc1cccc2[nH]c3c(N4CC(C)CC(C)C4)ncnc3c12 (stereo not given) |  | 2 µM (active) |
| COC(=O)c1ccccc1OCC(=O)N1CCN(c2ccc(Cl)cc2)CC1 | -8.14% |  |
| COc1cc(-c2nnc(SCC(=O)Nc3ccc4c(c3)OCCO4)o2)cc(OC)c1OC | -14.4% |  |
| O=C(CCNS(=O)(=O)c1cccs1)N1CCCCCC1 | -1.94% |  |
| O=C1CCC[C@@H](C(C(=O)OCc2ccccc2)C(=O)OCc2ccccc2)C1 | -12.9% [at 11.4 µM] |  |
| Cc1oc(-c2ccccc2)cc1C(=O)Nc1ccc(N(C)C)cc1 |  | 7.94 µM (active) |
| CCOC(=O)CN1C(=O)Nc2ccc(Br)cc2C1c1ccccc1 (stereo not given) | -5.48% |  |
| Cc1c(OCC(F)(F)F)ccnc1CSc1nc2ccccc2[nH]1 |  | 0.398 µM (active) |
| CC(=O)Nc1ccc(C#Cc2ccc(NC(C)=O)cc2)cc1 | 1.93% |  |
| CCC(C#CCN1CCCCC1)(CC)OCCC#N | -15.3% |  |
| CC(C)(C)c1cccc(Oc2nn[nH]n2)c1 | 7.78% |  |
| CC[N+](C)(CC)CCOC(=O)C1c2ccccc2Oc2ccccc21 |  | 3.98 µM (active) |
| Cc1ccc(CNC(=O)C2CCC(=O)N2C2CCCCC2)cc1 (stereo not given) | -21.6% |  |
| COc1ccc(OC)c(-c2cc(C(=O)O)c3cc4ccccc4cc3n2)c1 |  | 3.98 µM (active) |
| CCOC(=O)CSc1ncc(OC)c(Sc2ccc(Cl)cc2)n1 | -24.8% |  |
| Cn1c(=O)[nH]c2ncn(C)c2c1=O | 7.29% |  |
| Cn1nc(C(F)(F)F)c(/C=N/OC(=O)c2ccc(Cl)cc2)c1Cl |  | 15.8 µM (active) |
| CC(C)(C)N1C(=O)[C@@H]2[C@H]3C(=CC[C@H]2C1=O)C(=O)[C@H]1O[C@H]1[C@H]3O | 11.6% [at 11.4 µM] |  |
| CC(c1ccccc1C(O)c1ccccc1)N(C)C (stereo not given) | -28.5% |  |
| CCCCNC(=O)NS(=O)(=O)c1ccc(C)cc1 | -0.907% [at 25.6 µM] |  |
| CCN(CC)CCNc1ccc(CO)c2sc3ccccc3c(=O)c12 |  | 5.01 µM (active) |
| Cc1cccc(Cn2ncc(Cl)c(Cl)c2=O)c1 | -7.8% |  |
| O=C(O)/C(Cc1ccc([N+](=O)[O-])cc1)=N/O | 6.05% [at 11.4 µM] |  |
| Cc1ccc(OCC(=O)NNC(=O)c2cccnc2)cc1 | 27.2% |  |
| Cc1cccc(NC(=O)NNC(=O)c2cc(-c3ccccc3Cl)nc3ccccc23)c1 | 3.57% |  |
| CCOC(=O)c1[nH]c2ccc(Cl)cc2c1-c1ccccc1 | 7.26% |  |
| COc1ccc(-n2c(N)c(C(=O)NCc3ccco3)sc2=S)cc1 | 21.9% |  |
